Results: ChEMBL document CHEMBL4513146, “CO-ADD screening of Karazin Kharkiv National University (Ukraine) compounds”
Potency and affinity values are given separately.

Legend:
Klebsiella pneumoniae = details: Concentration 32 ug.mL-1;; ASSAY_TEST Inhibition of Bacterial Growth; detection method Absorption (OD600); MEDIA CAMHB; plate type 384well; NBS; CORNING #3640; time 18 hr
Candida albicans = details: Concentration 32 ug.mL-1; ASSAY_TEST Inhibition of Fungal Growth; detection method Absorption (OD530)
Cryptococcus neoformans = details: Concentration 32 ug.mL-1; ASSAY_TEST Inhibition of Fungal Growth; detection method Resazurin; Absorption (OD600-OD570); plate type 384well; NBS; CORNING #3640

Row | SMILES | Inhibition (Klebsiella pneumoniae) [%] | Inhibition (Candida albicans) [%] | Inhibition (Cryptococcus neoformans) [%]
1 | Cc1cc(C)cc(N(Cc2ccc(Cl)cc2)S(=O)(=O)c2cccn3c(C)nnc23)c1 | 4.19 | 0.27 | -8.23
2 | COc1cccc(Sc2nc3ccccc3n3c(=O)n(CC(=O)Nc4c(C)cc(C)cc4C)nc23)c1 | 4.89 | -0.39 | -17.68
3 | COc1cc(OC)c(NC(=O)Cn2nc3c(Sc4ccc(C)cc4C)nccn3c2=O)cc1Cl | 6.06 | 4 | -14.9
4 | Cc1cccc(Oc2nccn3c(=O)n(CC(=O)Nc4cccc(C(F)(F)F)c4)nc23)c1C | 9.81 | 16 | -8.68
5 | COc1cccc(-n2ccn3c(SCC(=O)c4ccc(C)cc4)nnc3c2=O)c1 | 10.94 | 3.43 | -10.21
6 | Cc1ccccc1Cn1nc2ccc(-c3ccccc3)nn2c1=O | 7.15 | 0.4 | -8.99
7 | Cc1cc(C)cc(Oc2nc3ccccc3n3c(=O)n(CC(=O)Nc4ccc5c(c4)OCO5)nc23)c1 | 6.8 | 46.24 | -19.74
8 | Cc1ccc(-c2cc3c4nnc(CCC(=O)NCc5ccc(F)c(Cl)c5)n4ccn3n2)cc1C | 10.99 | 2.11 | -43.73
9 | COc1ccc(-c2cc3c4nn(CC(=O)Nc5cc(OC)cc(OC)c5)c(=O)n4ccn3n2)cc1 | 0.53 | 33.73 | -18.18
10 | COc1cccc(CNC(=O)CSc2nnc3c4cc(-c5ccc(C)cc5)nn4ccn23)c1 | -13.2 | 4.52 | -12.58
11 | COc1ccc(-c2cc3c4nnc(SCC(=O)N(C)c5ccccc5)n4ccn3n2)cc1 | 5.6 | 32.67 | -11.25
12 | COc1cccc(-n2ccn3c(SCc4cccc(Cl)c4)nnc3c2=O)c1 | 8.66 | 0.25 | -7.39
13 | COC(=O)c1ccccc1NC(=O)Cn1nc2c3cc(-c4ccc(Cl)cc4)nn3ccn2c1=O | 3.97 | 0.23 | -15.71
14 | COc1ccc(C(=O)CSc2nnc3c(=O)n(-c4ccc(F)c(F)c4)ccn23)cc1 | 16.31 | 2.03 | -11.53
15 | Cc1cc(C)cc(NC(=O)Cn2nc3c(N4CCCC4)nccn3c2=O)c1 | 18.22 | 0.29 | -23.65
16 | O=C(CCc1nnc2c3cc(-c4ccc(F)cc4)nn3ccn12)N1CCC(Cc2ccccc2)CC1 | 4.22 | -1.12 | -13.61
17 | Cc1ccc(-c2cc3c4nnc(CCC(=O)N5CCN(c6ccccn6)CC5)n4ccn3n2)cc1C | 7.34 | 0.49 | -12.2
18 | Cc1ccc(-c2cc3c4nn(CC(=O)Nc5ccc(F)cc5Cl)c(=O)n4ccn3n2)cc1 | 2.7 | 1.88 | -28.25
19 | Cc1ccc(Sc2nccn3c(=O)n(CC(=O)Nc4c(C)cc(C)cc4C)nc23)c(C)c1 | 17.85 | -0.74 | -21.38
20 | CCOc1ccc(C(=O)CSc2nnc3c(=O)n(-c4cccc(OC)c4)ccn23)cc1 | 2.62 | 7.56 | -12.78
21 | CCOC(=O)c1ccccc1NC(=O)Cn1nc2c3cc(-c4ccc(Cl)cc4)nn3ccn2c1=O | 14.78 | 2.98 | -20.88
22 | CCOC(=O)C1CCCN(C(=O)Cn2nc3n(CC(C)C)c(=O)c4sccc4n3c2=O)C1 (centres undefined) | 8.18 | -1.48 | -14.07
23 | CCc1ccc(N(Cc2ccccc2F)S(=O)(=O)c2cccn3c(CC)nnc23)cc1 | 6.04 | 4.59 | -5.13
